PubChem BioAssay AID2029 (NMMLSC, 2009)
Several values for one entry are separate records, joined by “and”; a condition that tells them apart may be missing. Equal values may be shown once. Out of some 320,000 compounds screened, about 210 (0.066%) were called active.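 The calls were made as follows: active = GFP response relative to DMSO above a set limit, near the screen mean plus 3 SD (cut at about 150% in these data); inconclusive = Fewer than 70 cells measured for a yeast strain; inactive = the rest.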 The list comes from a sample in which actives are over-represented; it also holds similar structures and randomly drawn compounds.

assay: modulators of CIT2-GFP expression in yeast, primary screen, S. cerevisiae, GFP fusion, multiplex flow cytometry, MLPCN library (AID 2029);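 also: ratio of well median GFP fluorescence to mean of DMSO wells on the plate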; conditions: S. cerevisiae CIT2-GFP strain, 3 h, at 10 µM, hits give high values, 100 means same as DMSO wells

Row | SMILES | GFP response vs DMSO
1 | CCN(CC)S(=O)(=O)c1ccc(OC(C)C)c(N)c1 | 94.4% (inactive)
2 | C/C=C/c1ccc(OCC(O)CN2CCCCCCC2)c(OC)c1 (configuration not stated) | 101% (inactive)
3 | CN1CCN(C(=O)C(=O)c2cn(CC(=O)N3CCCC3)c3ccccc23)CC1 | 103% (inactive)
4 | COc1ccc(C)cc1Nc1n[n+](-c2ccccc2)c(-c2cccc(Cl)c2Cl)s1 | 112% (inactive)
5 | CC(C)c1ccc2c(c1)c(SC(C)(C)C)c(CC(C)(C)C(=O)O)n2Cc1ccc(Cl)cc1 | 112% (inactive) and 88.8% (inactive)
6 | Cc1cc(C)cc(NS(=O)(=O)c2ccc(Oc3ncc(C(F)(F)F)cc3Cl)cc2)c1 | 99.4% (inactive)
7 | CC(=O)N(CCCN(C)C)c1nc2ccc(C)cc2s1 | 111% (inactive)
8 | CCC(C)(C)C1CCC(=NNC(=O)c2ccc(Br)o2)CC1 (configuration not stated) | 97.7% (inactive)
9 | COc1ccc(C(=O)N2CCCCC2C(=O)Nc2ccc(-n3nc(C)cc3C)cc2)o1 (configuration not stated) | 109% (inactive)
10 | COc1ccccc1C(=O)NCCC(=O)NC1=NCCS1 | 105% (inactive)
11 | Nc1ccc(C(=O)OCC(=O)NC2CCS(=O)(=O)C2)cc1[N+](=O)[O-] (configuration not stated) | 91.7% (inactive)
12 | O=C(c1ccc2ccccc2n1)N1CCN(c2ccccc2Cl)CC1 | 94.9% (inactive)
13 | Cc1cccc(NS(=O)(=O)c2ccc(C)c(C(=O)NCc3cccnc3)c2)c1 | 107% (inactive)
14 | NC(=O)c1ncc(C(F)(F)F)cc1Oc1ccc(F)cc1 | 99.4% (inactive)
15 | Cc1cccc[n+]1CC(=O)c1ccccc1 | 113% (inactive)
16 | O=C(CSc1nnc(Nc2ccccc2F)s1)NC1CCCC1 | 85.1% (inactive)
17 | Cc1ccccc1OC(=O)Cn1c(C(F)(F)F)nc2ccccc21 | 84.2% (inactive)
18 | O=C(NCc1cc(F)cc(C(F)(F)F)c1)C1CCC(=O)N(C2CCCC2)C1 (configuration not stated) | 98.4% (inactive)
19 | COC(=O)C[n+]1cccc2ccccc21 | 175% (active)
20 | CC1=C2C(=O)OC(c3ccoc3)C2(C)CCC1 (configuration not stated) | 103% (inactive)
21 | CCOC(=O)c1c(CN(C)C)n(-c2ccccc2)c2cc(Br)c(O)cc12 | 101% (inactive)
22 | Cc1ccc2nc(-c3ccc(NC(=O)CN(C)S(=O)(=O)c4ccccc4)cc3)sc2c1 | 111% (inactive)
23 | CC(=O)Nc1ccc(NC(=O)C(C)n2c3ccccc3c3nc(=O)cc(C)n32)cc1 (configuration not stated) | 109% (inactive)
24 | COc1ccc(C(=O)NC2CC2)cc1OC1CCN(Cc2ccc(SC)cc2)CC1 | 114% (inactive)
25 | COc1cc(C(=O)N(C)Cc2cccc(OC)c2OC)ccc1OCC(=O)Nc1cccc(C(F)(F)F)c1 | 101% (inactive)
26 | Cc1noc(NS(=O)(=O)c2ccc(N3CC(O)=C(c4ccccc4)C3=N)cc2)c1C | 103% (inactive)
27 | COCCCNS(=O)(=O)c1cccc(S(=O)(=O)c2cccc(S(=O)(=O)NCCCOC)c2)c1 | 115% (inactive)
